Laboratory results: PubChem BioAssay (Tox21)
Records with an inconclusive call do not appear. Entries that show only a call come without a potency. The source made the active and inactive calls. The call rests on the fitted dose curve.

Assay: p53 small molecule agonists, cell-based qHTS assay: qHTS cell viability counter screen (AID 1963581); further: nearly all actives have a fitted effect of over 45% in size
Details: p53RE-bla HCT-116 viability, ATP luminescence, 16 h; series mostly up to 66 µM; activity change, negative = cytotoxicity: at the top concentration
Source text: National Center for Advancing Translational Sciences [NCATS]
Division of Preclinical Innovation [DPI]
U.S. Environmental Protection Agency [EPA]
National Institutes of Environmental Health Sciences [NIEHS]
National Toxicology Program [NTP]
U.S. Food and Drug Administration [FDA]
p53, a tumor suppressor protein, is activated following cellular insult, including DNA damage and other cellular stresses. The activation of p53 regulates cell fate by inducing DNA repair, cell cycle arrest, apoptosis, or cellular senescence. The activation of p53, therefore, is a good indicator of DNA damage and other cellular stresses. The CellSensor p53RE-bla HCT-116 cell line (Invitrogen) contains a stably integrated beta-lactamase reporter gene under control of the p53 response elements. The activation of the reporter gene under culture conditions can be detected by fluorescence intensity. This cell line was used to screen the Tox21 compound library in a 1536-well plate format and to identify agonists that activate the p53 signaling pathway. The cytotoxicity of the Tox21 compound library against the p53 RE-bla HCT-116 cell line was tested in parallel by measuring the intra cellular ATP content in the same wells.
Tox21 Assay Protocol Summary:
The p53RE-bla cells were dispensed at 4,000 cells/5 ul/well in 1536-well black wall/clear bottom plates using a Multidrop dispenser. After the assay plates were incubated at a 37 C/5% CO2 incubator for 5 hours, 23 nL of compounds dissolved in DMSO, positive controls or DMSO only was transferred to the assay plate by a pin tool. The plates were incubated at 37 C for 16 hours. After 1 uL of LiveBLAzerTM B/G FRET substrate was added using a Flying Reagent Dispenser, the plates were incubated at room temperature for 2 hours, and fluorescence intensity was measured by an Envision plate reader. For cell viability readout that measures cytotoxicity, 4 ul/well of CellTiter-Glo reagent was added into the assay plates using a Flying Reagent Dispenser. After 30 min incubation at room temperature, the luminescence intensity in the plates was measured using a ViewLux plate reader.
Potency means the concentration at half of the fitted maximal effect.

Row | SMILES | Potency | activity change, negative = cytotoxicity
1 | O=c1[nH]c(=O)n([C@H]2C[C@H](O)[C@@H](CO)O2)cc1Br | inactive | –
2 | O=C1c2c(O)cccc2Cc2cccc(O)c21 | inactive | –
3 | CC1(C)NC(=O)N(c2ccc([N+](=O)[O-])c(C(F)(F)F)c2)C1=O | – | -4.03% (inactive)
4 | CCCCOCCOCCOC(C)=O | inactive | –
5 | CCOc1ccc(NC(=O)CC(C)O)cc1 (stereo not given) | inactive | –
6 | O=C(Oc1ccccc1)c1ccccc1O | inactive | –
7 | CC1(C)O[C@@H]2C[C@H]3[C@@H]4C[C@H](F)C5=CC(=O)CC[C@]5(C)[C@H]4[C@@H](O)C[C@]3(C)[C@]2(C(=O)CO)O1 | inactive | –
8 | Cc1ccc(S(=O)(=O)NCl)cc1 | inactive | –
9 | CC(O)COc1ccccc1 (stereo not given) | inactive | –
10 | OCCc1ccccc1 | inactive | –
11 | CCCCNC(=O)NS(=O)(=O)c1ccc(N)cc1 | inactive | –
12 | OCCOCCOCCO | inactive | –
13 | CN(N=O)C(=O)N[C@@H]1[C@@H](O)[C@H](O)[C@@H](CO)O[C@@H]1O | inactive | –
14 | Nc1cc([N+](=O)[O-])ccc1C(=O)O | inactive | –
15 | NCCCCCCN | inactive | –
16 | CCCCCCCC=O | – | 25.5% (inactive)
17 | CCCCCCCCCCCCO | inactive | –
18 | CCCCCCCCCCCCCC(=O)OC(C)C | inactive | –
19 | CC(=O)CCC(=O)O | inactive | –
20 | CCN(CC)CCOC(=O)c1ccc(N)cc1 | inactive | –

Row | SMILES | Potency | activity change, negative = cytotoxicity
21 | C=CCc1ccc(OC)c(OC)c1 | inactive | –
22 | CC(O)CC(C)(C)O (stereo not given) | inactive | –
23 | CCCCCCCCCCCCS | inactive | –
24 | CC(C)[N+](C)(CCOC(=O)C1c2ccccc2Oc2ccccc21)C(C)C | inactive | –
25 | Nc1cc(Cl)c(-c2cc(Cl)c(N)cc2Cl)cc1Cl | 32.4 µM (active) | –
26 | CC(CCO)CC(C)(C)C (stereo not given) | – | 2.09% (inactive)
27 | CN1CCC[C@H]1c1cccnc1 | inactive | –
28 | CC(=O)CCc1ccccc1 | – | -5.19% (inactive)
29 | CC(=O)[C@@]1(O)CC[C@H]2[C@@H]3C[C@H](C)C4=CC(=O)C=C[C@]4(C)[C@@]3(F)[C@@H](O)C[C@@]21C | inactive | –
30 | CC[Si](OC(C)=O)(OC(C)=O)OC(C)=O | inactive | –
31 | CCCCCCCC/C=C\CCCCCCCC(=O)O | inactive | –
32 | Nc1ccc(Cl)cc1Cl | inactive | –
33 | ClC1=C(Cl)C(Cl)(Cl)C(Cl)=C1Cl | inactive | –
34 | CCc1ccc(O)cc1 | inactive | –
35 | C=C(C)C(=O)OCCCCCCCCCCCC | inactive | –
36 | CC1(C)CC(N)CC(C)(CN)C1 (stereo not given) | – | 13.2% (inactive)
37 | CCOC(=O)NNc1nncc2ccccc12 | inactive | –
38 | O=C(O)CCCCC1CCSS1 (stereo not given) | inactive | –
39 | O=C(OCc1ccccc1)c1ccccc1 | inactive | –
40 | O=S(=O)(O)c1ccc2cc(O)ccc2c1 | inactive | –
